The supplement of paper PMC11732987, “Enantioselective OTUD7B fragment discovery through chemoproteomics screening and high-throughput optimisation” (Communications Chemistry, 2025)

Columns and labels:
Assay in all cases: log2 ratio of Biotin-Ahx-Ub-VS probe labelling (fragment/DMSO); higher = less target engagement (more negative = stronger competition), active = hit call of the paper (q ≤ 0.05, log2 ratio ≤ -1)
Conditions in all cases: compound concentration: 200 uM; treatment time: 3 h
OTUD6B = target: T1, OTUD6B (UniProt Q8N6M0)
T1 sequence (whole entry): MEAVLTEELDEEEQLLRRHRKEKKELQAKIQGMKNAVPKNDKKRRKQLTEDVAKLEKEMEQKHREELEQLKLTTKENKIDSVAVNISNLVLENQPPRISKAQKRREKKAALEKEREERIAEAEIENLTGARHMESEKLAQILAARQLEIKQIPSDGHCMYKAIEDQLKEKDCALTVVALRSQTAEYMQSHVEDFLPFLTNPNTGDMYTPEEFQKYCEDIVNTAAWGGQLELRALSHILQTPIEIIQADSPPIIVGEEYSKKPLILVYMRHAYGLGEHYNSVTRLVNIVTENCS
Method in brief: (§1)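 Fragment (200 µM) or vehicle was incubated for 3 h with triplicate HEK293T lysate samples of 495 µg, which were then treated with Biotin-Ahx-Ub-VS at 0.5 µM final for 1 h. Labelled DUBs were enriched on NeutrAvidin, digested with LysC and trypsin, and analysed by diaPASEF LC-MS/MS. Values are average log2 fragment/vehicle ratios from an unpaired t-test on global-median-normalised Spectronaut label-free quantities, using proteins with ≥2 unique peptides.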

OTUD7B = target: T2, OTUD7B (UniProt Q6GQQ9)
T2 sequence (whole entry): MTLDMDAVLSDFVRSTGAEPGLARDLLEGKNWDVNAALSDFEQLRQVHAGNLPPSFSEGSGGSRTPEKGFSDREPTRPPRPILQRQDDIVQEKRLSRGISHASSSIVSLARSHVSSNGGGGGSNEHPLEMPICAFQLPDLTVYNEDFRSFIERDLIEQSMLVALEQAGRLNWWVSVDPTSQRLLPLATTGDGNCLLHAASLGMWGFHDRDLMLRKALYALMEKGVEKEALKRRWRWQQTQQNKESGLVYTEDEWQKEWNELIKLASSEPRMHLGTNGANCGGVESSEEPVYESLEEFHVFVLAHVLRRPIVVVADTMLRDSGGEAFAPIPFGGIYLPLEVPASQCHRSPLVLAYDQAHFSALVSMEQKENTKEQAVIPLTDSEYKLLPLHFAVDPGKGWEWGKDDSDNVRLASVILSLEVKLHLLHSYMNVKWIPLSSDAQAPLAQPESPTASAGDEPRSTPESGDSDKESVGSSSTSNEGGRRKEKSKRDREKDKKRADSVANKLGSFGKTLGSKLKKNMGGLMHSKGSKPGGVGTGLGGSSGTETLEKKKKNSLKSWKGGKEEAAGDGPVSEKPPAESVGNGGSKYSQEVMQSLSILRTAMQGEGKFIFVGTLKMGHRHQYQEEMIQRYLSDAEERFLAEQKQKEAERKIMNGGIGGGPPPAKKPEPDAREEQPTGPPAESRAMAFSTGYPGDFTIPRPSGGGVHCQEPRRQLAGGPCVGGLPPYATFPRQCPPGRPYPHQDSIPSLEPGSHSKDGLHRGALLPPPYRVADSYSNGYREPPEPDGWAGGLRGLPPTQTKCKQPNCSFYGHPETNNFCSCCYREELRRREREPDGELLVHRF
Method in brief: as §1

PRPF8 = PRPF8 (UniProt Q6P2Q9)
Method in brief: as §1

PSMD7 = target: T3, PSMD7 (UniProt P51665)
T3 sequence (whole entry): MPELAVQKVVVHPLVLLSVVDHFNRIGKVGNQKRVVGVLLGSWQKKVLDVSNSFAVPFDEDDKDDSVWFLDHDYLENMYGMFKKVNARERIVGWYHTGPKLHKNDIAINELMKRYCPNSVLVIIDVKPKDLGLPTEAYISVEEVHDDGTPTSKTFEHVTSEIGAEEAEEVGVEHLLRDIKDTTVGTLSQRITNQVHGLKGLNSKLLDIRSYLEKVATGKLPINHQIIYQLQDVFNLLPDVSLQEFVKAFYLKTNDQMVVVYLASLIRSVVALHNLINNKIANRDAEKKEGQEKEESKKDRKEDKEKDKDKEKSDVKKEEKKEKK
Method in brief: as §1

UCHL1 = UCHL1 (UniProt P09936)
Method in brief: as §1

UCHL3 = target: T4, UCHL3 (UniProt P15374)
T4 sequence (whole entry): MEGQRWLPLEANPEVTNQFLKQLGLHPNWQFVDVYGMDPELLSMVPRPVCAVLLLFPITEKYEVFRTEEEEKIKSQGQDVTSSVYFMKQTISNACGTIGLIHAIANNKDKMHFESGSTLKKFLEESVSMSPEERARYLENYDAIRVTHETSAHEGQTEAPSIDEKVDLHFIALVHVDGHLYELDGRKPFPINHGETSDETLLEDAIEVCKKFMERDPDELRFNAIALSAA
Method in brief: as §1

UCHL5 = target: T5, UCHL5 (UniProt Q9Y5K5)
T5 sequence (whole entry): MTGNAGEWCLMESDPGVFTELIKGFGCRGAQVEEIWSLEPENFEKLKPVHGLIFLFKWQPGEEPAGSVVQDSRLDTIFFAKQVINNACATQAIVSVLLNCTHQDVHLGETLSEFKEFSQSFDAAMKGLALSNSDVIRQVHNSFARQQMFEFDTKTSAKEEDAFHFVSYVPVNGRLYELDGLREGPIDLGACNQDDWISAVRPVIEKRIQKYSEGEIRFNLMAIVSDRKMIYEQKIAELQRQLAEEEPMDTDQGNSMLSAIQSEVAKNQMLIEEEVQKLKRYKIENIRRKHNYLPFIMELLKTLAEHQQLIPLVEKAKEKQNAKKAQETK
Method in brief: as §1

USP10 = USP10 (UniProt Q14694)
Method in brief: as §1

USP15 = target: T6, USP15 (UniProt Q9Y4E8)
T6 sequence (whole entry): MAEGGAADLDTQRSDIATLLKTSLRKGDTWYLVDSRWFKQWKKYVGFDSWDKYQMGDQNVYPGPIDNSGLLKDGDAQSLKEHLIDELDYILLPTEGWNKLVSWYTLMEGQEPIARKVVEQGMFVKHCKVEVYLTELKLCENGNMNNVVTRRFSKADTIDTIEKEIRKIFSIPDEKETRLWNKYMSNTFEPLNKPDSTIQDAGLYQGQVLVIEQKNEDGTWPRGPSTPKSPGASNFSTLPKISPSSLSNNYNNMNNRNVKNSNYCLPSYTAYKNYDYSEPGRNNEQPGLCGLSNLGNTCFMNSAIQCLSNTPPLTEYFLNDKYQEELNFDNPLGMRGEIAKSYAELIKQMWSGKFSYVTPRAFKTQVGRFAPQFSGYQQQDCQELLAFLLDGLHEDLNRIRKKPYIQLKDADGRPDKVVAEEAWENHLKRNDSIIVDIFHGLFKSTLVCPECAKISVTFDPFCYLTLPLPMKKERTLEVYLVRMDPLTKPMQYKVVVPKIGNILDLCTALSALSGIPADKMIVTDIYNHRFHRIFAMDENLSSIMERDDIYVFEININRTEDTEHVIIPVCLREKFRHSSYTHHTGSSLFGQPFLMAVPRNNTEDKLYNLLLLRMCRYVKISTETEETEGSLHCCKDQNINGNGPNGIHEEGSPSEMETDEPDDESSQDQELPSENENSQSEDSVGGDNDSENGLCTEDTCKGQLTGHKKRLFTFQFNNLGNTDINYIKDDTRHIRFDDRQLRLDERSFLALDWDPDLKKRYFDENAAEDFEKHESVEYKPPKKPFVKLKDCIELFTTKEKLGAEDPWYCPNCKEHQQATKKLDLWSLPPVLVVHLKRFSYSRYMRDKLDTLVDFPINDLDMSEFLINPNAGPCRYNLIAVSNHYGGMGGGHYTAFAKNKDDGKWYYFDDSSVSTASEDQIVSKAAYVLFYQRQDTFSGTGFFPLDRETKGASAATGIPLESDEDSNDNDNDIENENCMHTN
Method in brief: as §1

USP16 = USP16 (UniProt Q9Y5T5)
Method in brief: as §1

Measured: log2 ratio of Biotin-Ahx-Ub-VS probe labelling

USP10, sequence (Q14694 whole entry): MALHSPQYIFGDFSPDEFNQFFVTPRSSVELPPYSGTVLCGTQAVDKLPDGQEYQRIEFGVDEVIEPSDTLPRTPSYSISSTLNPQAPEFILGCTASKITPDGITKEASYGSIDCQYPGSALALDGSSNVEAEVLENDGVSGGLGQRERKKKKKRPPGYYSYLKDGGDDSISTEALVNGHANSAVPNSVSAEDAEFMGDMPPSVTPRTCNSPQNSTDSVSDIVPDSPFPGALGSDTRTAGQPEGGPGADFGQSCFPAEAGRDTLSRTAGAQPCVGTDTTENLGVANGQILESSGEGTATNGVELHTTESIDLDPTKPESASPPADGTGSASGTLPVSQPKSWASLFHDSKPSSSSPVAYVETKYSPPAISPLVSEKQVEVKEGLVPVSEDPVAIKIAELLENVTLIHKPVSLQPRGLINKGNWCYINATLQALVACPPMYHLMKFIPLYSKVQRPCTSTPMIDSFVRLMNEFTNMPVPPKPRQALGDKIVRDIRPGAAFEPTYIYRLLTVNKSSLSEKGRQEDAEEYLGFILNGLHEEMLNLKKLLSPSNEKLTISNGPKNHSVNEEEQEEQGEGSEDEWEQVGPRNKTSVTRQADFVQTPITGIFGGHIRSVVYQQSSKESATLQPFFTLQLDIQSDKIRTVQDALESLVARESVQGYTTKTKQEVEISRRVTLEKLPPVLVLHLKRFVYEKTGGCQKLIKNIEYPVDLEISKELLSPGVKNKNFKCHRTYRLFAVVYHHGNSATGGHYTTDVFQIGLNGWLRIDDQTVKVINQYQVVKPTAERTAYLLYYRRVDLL
USP16, sequence (Q9Y5T5 whole entry, looked up): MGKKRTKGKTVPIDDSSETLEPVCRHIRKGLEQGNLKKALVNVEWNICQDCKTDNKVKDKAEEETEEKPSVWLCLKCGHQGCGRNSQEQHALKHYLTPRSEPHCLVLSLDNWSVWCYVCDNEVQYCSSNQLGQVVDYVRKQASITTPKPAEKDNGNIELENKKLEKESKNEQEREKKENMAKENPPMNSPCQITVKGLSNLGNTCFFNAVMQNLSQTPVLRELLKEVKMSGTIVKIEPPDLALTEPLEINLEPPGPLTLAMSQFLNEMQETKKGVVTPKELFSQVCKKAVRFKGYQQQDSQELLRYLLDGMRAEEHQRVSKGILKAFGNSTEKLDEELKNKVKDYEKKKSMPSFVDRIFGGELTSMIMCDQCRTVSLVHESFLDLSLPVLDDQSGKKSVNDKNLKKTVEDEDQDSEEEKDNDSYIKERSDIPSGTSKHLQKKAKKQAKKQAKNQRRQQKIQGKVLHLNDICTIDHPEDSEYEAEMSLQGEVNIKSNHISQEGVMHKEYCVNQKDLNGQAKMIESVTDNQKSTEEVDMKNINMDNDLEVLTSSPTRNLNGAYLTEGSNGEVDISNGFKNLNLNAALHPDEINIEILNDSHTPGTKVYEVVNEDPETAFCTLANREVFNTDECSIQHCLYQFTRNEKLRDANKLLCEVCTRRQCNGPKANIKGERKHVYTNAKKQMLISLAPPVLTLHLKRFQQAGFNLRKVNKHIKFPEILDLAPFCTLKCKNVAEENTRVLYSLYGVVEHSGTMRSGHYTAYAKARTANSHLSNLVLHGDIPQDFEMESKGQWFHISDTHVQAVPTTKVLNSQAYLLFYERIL
UCHL1, sequence (P09936 whole entry, looked up): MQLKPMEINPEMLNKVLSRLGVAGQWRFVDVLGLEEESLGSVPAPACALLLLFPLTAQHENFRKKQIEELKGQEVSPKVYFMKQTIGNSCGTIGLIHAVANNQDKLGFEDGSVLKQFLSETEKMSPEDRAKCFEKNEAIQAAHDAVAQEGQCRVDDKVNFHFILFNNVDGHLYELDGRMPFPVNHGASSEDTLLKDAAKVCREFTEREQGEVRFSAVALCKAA

O=C(CCl)Nc1nc(-c2cccs2)cs1
active: UCHL1 -1.45 | UCHL5 -2.61
inactive: OTUD6B -0.434 | OTUD7B -0.695 | PRPF8 0.14 | PSMD7 -0.0595 | UCHL3 0.426 | USP10 -0.0951 | USP15 -0.354 | USP16 -0.00927
